# This is a sample that favours compounds with a hit; in the whole collection about 14% have one here.
# USP30 inh – inhibitors of human USP30 deubiquitinase | Ubiquitin carboxyl-terminal hydrolase 30 (Homo sapiens), Q70CQ3 | purified USP30, Ub-rhodamine cleavage fluorescence | inhibition, % at 25 µM | 47,000 compounds, 5.3% hits | AID 1645860, 2021
# USP8 inh – inhibitors of human USP8 deubiquitinase; purified USP8, Ub-rhodamine cleavage fluorescence, 30 min; 47,000 compounds, 4.2% hits; inhibition, % at 20 µM; AID 1645853, 2021
# USP17 block – inhibitors of human USP17 deubiquitinase; Ubiquitin carboxyl-terminal hydrolase 17-like protein 5 (Homo sapiens), A8MUK1; purified USP17, Ub-rhodamine cleavage fluorescence, 3 h; inhibition, % at 50 µM; 47,000 compounds, 6.5% hits; AID 1645855, 2021
# USP28 block – inhibitors of human USP28 deubiquitinase. Ubiquitin carboxyl-terminal hydrolase 28 (Homo sapiens), Q96RU2. inhibition, % at 25 µM. 47,000 compounds, 3% hits. purified USP28, Ub-rhodamine cleavage fluorescence, 30 min. AID 1645857, 2021
# Target sequence (Q96RU2 whole entry, looked up): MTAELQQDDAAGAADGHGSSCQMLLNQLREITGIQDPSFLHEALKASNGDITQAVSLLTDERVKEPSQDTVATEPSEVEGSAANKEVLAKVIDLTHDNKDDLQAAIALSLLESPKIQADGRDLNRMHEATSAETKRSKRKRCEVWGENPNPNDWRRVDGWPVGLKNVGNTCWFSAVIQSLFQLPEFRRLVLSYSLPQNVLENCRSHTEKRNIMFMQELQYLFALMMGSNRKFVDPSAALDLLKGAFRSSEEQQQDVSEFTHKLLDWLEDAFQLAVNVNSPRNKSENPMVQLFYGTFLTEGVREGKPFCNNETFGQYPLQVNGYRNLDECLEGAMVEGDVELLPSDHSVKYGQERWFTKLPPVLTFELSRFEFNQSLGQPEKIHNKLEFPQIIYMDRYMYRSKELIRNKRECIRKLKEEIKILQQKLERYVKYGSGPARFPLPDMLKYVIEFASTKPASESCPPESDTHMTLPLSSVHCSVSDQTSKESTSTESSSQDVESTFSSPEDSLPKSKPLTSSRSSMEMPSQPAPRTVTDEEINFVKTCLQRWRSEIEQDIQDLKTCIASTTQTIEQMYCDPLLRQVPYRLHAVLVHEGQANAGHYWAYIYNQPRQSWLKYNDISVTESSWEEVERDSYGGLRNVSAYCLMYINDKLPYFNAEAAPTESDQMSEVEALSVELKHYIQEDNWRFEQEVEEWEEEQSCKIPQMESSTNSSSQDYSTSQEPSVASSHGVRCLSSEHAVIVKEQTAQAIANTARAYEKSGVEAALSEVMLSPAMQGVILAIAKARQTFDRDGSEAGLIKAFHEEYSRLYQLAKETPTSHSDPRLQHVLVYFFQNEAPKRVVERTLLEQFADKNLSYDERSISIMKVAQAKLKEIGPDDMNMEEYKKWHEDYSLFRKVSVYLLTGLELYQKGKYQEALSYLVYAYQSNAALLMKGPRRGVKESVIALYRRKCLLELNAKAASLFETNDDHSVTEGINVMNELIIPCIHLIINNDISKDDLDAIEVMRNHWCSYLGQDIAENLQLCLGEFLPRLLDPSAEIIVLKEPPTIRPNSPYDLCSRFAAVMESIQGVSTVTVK
# * = called active by the depositor; i = inactive; · = no result shown. Rule as the data show it: active = inhibition above about 30%; inactive = the rest.
SMILES,USP30 inh,USP8 inh,USP17 block,USP28 block
O=C(Cc1ccccc1)N1CCN(c2nc3ccc(Cl)cc3s2)CC1,33*,16,17,9
COc1cc2c(cc1OC)-c1cc(N(C(C)=O)c3ccc4c5c(cccc35)CC4)nc(=O)n1CC2,-96,12,38*,-16
Cc1oc(-c2ccc(C(=O)NCC3COCCO3)cc2)nc1CN1CCc2ccccc21 (stereo not given),-51,-12,-9,57*
CC(=O)Nc1ccc(C2=CSC3=NS(=O)(=O)CCN23)cc1,32*,12,9,13
CCOc1ccc(C(=O)Nc2cc(N3CCCS3(=O)=O)ccc2C)cc1,24,7,8,9
O=S(=O)(c1ccccc1)N1CCC2(CC1)NCCN=C2NCc1cc(F)cc(F)c1,33*,16,10,17
Cc1ccc(C(=O)N2CCc3cc(-c4nc(NC(=O)CN5CCCC5)sc4C)ccc32)cc1,-5,-1,-1,3
CC(C)[C@@H](NC(=O)C1CCN(C(=O)[C@H](N)Cc2ccccc2)CC1)C(=O)NCc1ccccc1F,43*,-3,12,15
Cc1c(CN2CCC(C(=O)Nc3cccc(-c4cccc(F)c4)c3)CC2)cnn1C,31*,-10,-4,23
Cn1c(SCC(=O)Nc2ccc3c(c2)OCCO3)nnc1C(F)(F)F,2,-11,-1,10
CC1CCN(S(=O)(=O)c2cn(CC(=O)Nc3cccc(-c4ccno4)c3)cn2)CC1,-25,-5,50*,-11
Cc1nn(-c2ccccc2)c2sc(C(=O)Nc3ccc(Br)c4cccnc34)cc12,-1,-4,1,-6
Cc1nc2c(-c3ccccc3)noc2c(=O)n1CC(=O)O,31*,5,8,8
COc1ccc(NC(=NCc2ccc(OC(C)C)cc2)NS(C)(=O)=O)cc1OC,11,-139,-16,2
COc1ccccc1/C=C(/C(=O)N1CCN(Cc2ccc3c(c2)OCO3)CC1)c1ccccc1,42*,11,15,14
COc1ccc(-c2ccc(-c3nnn(CCN4CCCCC4)n3)cc2)cc1,0,47*,18,4
CCOC(=O)CSc1nnc(-c2c[nH]c3ccccc23)n1-c1ccc(F)cc1,6,18,25,8
COc1ccc(-c2cc3c(=O)n(CC(=O)NCCN4CCCC4)ncn3n2)cc1,34*,13,43*,18
O=C(c1ccccn1)N1CC[C@@H]2CNS(=O)(=O)[C@@H]2CC1,-12,-8,10,2
O=C(NCc1ccc(-c2nc3cnccc3o2)cc1)c1ccccc1Cl,-26,16,38*,-9
COc1ccccc1NC(=O)N1CCCC1c1nc(-c2cccc(Cl)c2)no1 (stereo not given),40*,11,12,17
COc1cc(NC(=O)CSc2ncnc3scc(-c4ccccc4)c23)c(C(=O)O)cc1OC,-147,-47,-19,-46
O=C(c1cc(-c2ccc(Cl)cc2)n[nH]1)N1CCN(c2ccccn2)CC1,43*,66*,45*,13
Cc1ccccc1NC(=O)C1CCCN(c2nnc3cccc(C)n23)C1 (stereo not given),-13,0,-1,-6
O=S(=O)(c1ccccc1)N1CCN2Cc3ccccc3N(Cc3ccccc3)CC2C1 (stereo not given),i,-238,-166,-260
SMILES,USP30 inh,USP8 inh,USP17 block,USP28 block
Cc1ccc2nc(NC(=O)Cc3c[nH]c4ccccc34)sc2c1,0,-9,-8,-5
CCC(C)NC(=O)c1cnn2c3c(cnc12)CCCC3 (stereo not given),0,-11,0,5
O=C(NC1(O)C(=O)c2ccccc2C1=O)c1ccc(-c2csnn2)cc1,32*,93*,85*,0
COc1ccc(Nc2nc3c(S(=O)(=O)c4ccc(C)cc4)nnn3c3ccsc23)c(OC)c1,67*,21,28,16
O=C(Nc1ccccc1C(=O)NC1CCSC1)c1ccc([N+](=O)[O-])cc1 (stereo not given),45*,11,46*,9
COc1ccc(/C=C/C(=O)N(Cc2ccc(F)cc2)C2CCS(=O)(=O)C2)cc1 (stereo not given),14,13,11,18
O=C(C1CCOCC1)N1C[C@@H]2C[C@]2(c2ccccc2)C(=O)c2ncccc21,-3,1,2,-3
Cc1c(CC(=O)N[C@H](CSCc2ccccc2)C(=O)O)c(=O)oc2c(C)c(O)ccc12,5,19,10,5
CCN(CC)S(=O)(=O)c1cc(C(=O)N2CCN=C2Cc2c(C)cc(C(C)(C)C)cc2C)ccc1F,0,-87,-10,12
COc1ccc(-c2cc(C(=O)N3CCN(c4ccccn4)CC3)[nH]n2)cc1,11,14,46*,21
Cc1cc(C)c2c(n1)sc1c(=O)n(CC(=O)Nc3cccc(Cl)c3)cnc12,-50,-4,41*,-3
N#Cc1cc(C(=O)c2cc(Cl)ccc2O)cn(-c2ccccn2)c1=O,-65,-28,-4,-10
CCc1ccccc1NC(=O)CCn1c(=O)c2cccn2c2ccccc21,-25,37*,-15,-26
Cc1cccc(OCCn2c(CCNC(=O)C3CCCCC3)nc3ccccc32)c1,79*,48*,42*,11
CC1CCCN(S(=O)(=O)c2cc3cc(F)ccc3oc2=O)C1 (stereo not given),15,3,58*,0
O=C(NC1CC1)c1cc(=O)[nH]c2ccccc12,-3,0,0,-7
CCCn1c(-c2ccc(Cl)cc2)nc2c(c(=O)c3ccccc3n2C)c1=O,4,27,-1,1
CCOc1ccc(C(=O)CCC(=O)Nc2cccc(S(=O)(=O)Nc3cccc(Cl)c3)c2)cc1,-47,0,32*,-3
CSc1cccc(NC(=O)CNC(=O)c2cc3ccccc3o2)c1,-27,2,65*,13
Cn1cc(-c2ccncc2)cc1C(=O)NC1CCN(Cc2ccccc2)CC1,25,-27,-1,10
CCN(CC)c1ccc2nnc(CCC(=O)NCc3ccc(F)cc3)n2n1,-31,-21,-8,-3
COc1ccc(CCNc2nc(-c3ccccc3)cc(-c3ccccc3)c2C#N)cc1OC,26,3,37*,-2
Nc1nn(-c2ccccc2)cc1-c1cccs1,-20,36*,-3,-2
O=C(Nc1ccc2c(c1)OCO2)C1CC(=O)N(c2ccc3c(c2)OCCO3)C1 (stereo not given),-12,-3,15,2
Cc1ccc(-c2nonc2NC(=O)Cc2ccccc2)cc1,21,5,7,4
O=c1ccnc(Nc2cccc3ccccc23)[nH]1,-14,49*,16,-6
COc1cc(C2CCN(S(=O)(=O)c3ccc(C)cc3)CC2)on1,18,12,3,6
Cc1nn(-c2nc3ccccc3n2C)c2c1C(c1ccccc1)CC(=O)N2 (stereo not given),0,-3,7,-5
CC1(C2CCN(c3cccc(F)c3C#N)CC2)NC(=O)NC1=O (stereo not given),32*,0,11,15
CC1(C)CC(=O)c2c(C#N)sc(C#N)c2C1,-260,60*,18,-74
